From PubChem BioAssay AID624093 (National Center for Advancing Translational Sciences (NCATS), 2012) come the findings set out here.

Records with an inconclusive call do not appear. Calls of active or inactive are those of the source. Calls come from the whole dose curve; as a rule, active = well fitted inhibition curve with a large enough effect; inconclusive = small, poorly fitted or top-dose-only effect; inactive = flat fitted curve, though single readings scatter.

This assay has as its target Dual specificity tyrosine-phosphorylation-regulated kinase 1A (Homo sapiens) (UniProt Q13627). In words: Confirmation Assay for Inhibitors of Dyrk1a (Kinase-Glo Assay): KU probe. The settings on record: Kinase-Glo ATP luminescence; series mostly up to 76.9 µM. From the text:
NIH Molecular Libraries Probe Production Centers Network [MLPCN] NIH Chemical Genomics Center [NCGC] MLSCN Grant: 1R03MH084827-01 PI Name: Tom Misteli NCGC Assay Overview: The CMGC group of protein kinases which includes CDK-like kinases (Clk) and Dyks are essential kinases found in all eukaryotes. Clks have been implicated to play a role in the regulation of alternative splicing; while Dyrks, in particular over expression of Dyrk1A, has been linked to diseases as Down syndrome (DS; OMIM 190685) and Alzheimer disease (AD; OMIM 104300). Among the members of the CMGC group, the Clks and the Dyrks are very closely related therefore to determine validity and selectivity of an active compound observed in the CLK4 qHTS screen (AID:1770), a bioluminescent counter-screen against Dyrk1A was developed. In addition, potent and selective compounds against Dyrk1A were identified to further assess the role of this enzyme in DS and AD. Dyrk1A (Invitrogen, cat # PV3785) was assayed using ATP and DYRKtide (AnaSpec, cat# 62698) as substrates. Promega Kinase-Glo (cat# V6712) technology was used to detect the residual ATP following kinetic reaction. The Kinase-Glo Plus contains Ultra-Glo [5] luciferase and D-luciferin which generates a bioluminescence signal from the remaining ATP. No enzyme and harmine (Sigma, cat # 286044-1G), a compound shown to inhibit Dyrks were used as a positive control; while DMSO treatment was used as a negative control.
NCGC Assay Protocol Summary: Two uL/well of substrate solution (8uM Dyrktide, 2uM ATP, 25mM Tris-HCl pH 7.5, 10mM MgCl2 , 0.5mM EGTA, 5mM cystein, 0.01% Triton X-100 final concentration) was dispensed into 1536-well assay plates (Greiner, solid white, medium-binding plates) with Aurora Discovery BioRAPTR Flying Reagent Dispenser (FRD, Beckton-Dickenson). Compound solution (23 nL) was transferred to the assay plate using Kalypsys pin tool equipped with a 1536-pin tool. One uL/well enzyme solution (5nM Dyrk1A, 25mM Tris-HCl pH7.5, 10mM MgCl2, 0.5mM EGTA, 5mM cystein, 0.01% Triton X-100 final concentration) was then added using FRD yielding a total kinase reaction volume of 3uL/well. After 2 hours of room temperature incubation, 3uL Kinase-Glo detection reagent was added for a final assay volume of 6uL/well. The plates were spun for 30 seconds (1000 rpm) and incubated at ambient temperature for 2 minutes followed by a luminescence read using Perkin Elmer ViewLux plate reader at 3 seconds exposure time and 2x binning.
For `Cc1c(-c2ccnc(Nc3cc(Br)cc(C(F)(F)F)c3)n2)sc(=O)n1C`, the Potency was 130 nM (active). Under `O=C(O)c1ccc(-c2ccc3ncnc(NCc4nccs4)c3c2)o1` stands 8230 nM (active); under `COc1ccc(-c2ccnc(NCc3ccc(Cl)cc3)n2)cc1`, 1840 nM (active); under `Clc1ccc(CNc2ncncc2-c2ccc3c(c2)OCO3)cc1Cl`, 4120 nM (active). As for `c1cc(-c2ccoc2)nc(-c2ccoc2)n1`, the Potency is 20700 nM (active). Consider `Cc1noc(C)c1-c1nccc(NCc2ccc(Cl)c(Cl)c2)n1`, for which the Potency entry is “inactive”.

Regarding `Brc1cc(Br)cc(CNc2ccnc(-c3ccc4c(c3)OCO4)n2)c1`, the Potency result is “inactive”. Turning to `Clc1ccc(CNc2ccnc(-c3ccc4c(c3)OCO4)n2)cc1`, the Potency entry is “inactive”. Under `c1ccc(CNc2ccnc(-c3ccc4c(c3)OCO4)n2)cc1` stands 26000 nM (active).

`CN(C)c1ccc(-c2nccc(NCc3ccc(Cl)cc3)n2)cc1`: the Potency entry is “inactive”. Under `c1nc(NC[C@@H]2CCCO2)c2cc(-c3ccc4c(c3)OCO4)ccc2n1` stands 130 nM (active); under `c1cncc(CNc2nccc(-c3ccc4cn[nH]c4c3)n2)c1`, 207 nM (active); under `c1cncc(CNc2nccc(-c3ccc4c(c3)OCO4)n2)c1`, 36.8 nM (active).

As to `O=C(O)c1ccc(-c2ccc3ncnc(N4CCOCC4)c3c2)o1`, the Potency is 26000 nM (active).

As for `COc1ccc(-c2nccc(NCc3ccc(Cl)cc3)n2)cc1`, the Potency entry is “inactive”. Under `Clc1ccc(CNc2ncncc2-c2ccc3c(c2)OCO3)cc1` stands 26000 nM (active); under `COc1ccc(CNc2ccnc(-c3c(C)noc3C)n2)cc1`, “inactive”; under `Clc1ccc(CNc2ccnc(-c3ccc4c(c3)OCO4)n2)cc1Cl`, “inactive”. As for `c1cncc(CNc2nccc(-c3ccc4[nH]ncc4c3)n2)c1`, the Potency was 146 nM (active). Under `Cc1noc(C)c1-c1nccc(NCc2ccc(Cl)cc2)n1` stands “inactive”; under `FC(F)(F)c1cc(Br)cc(Nc2nccc(-c3ccc4c(c3)OCO4)n2)c1`, 519 nM (active); under `Clc1ccc(CNc2nccc(-c3ccc4c(c3)OCO4)n2)cc1Cl`, 164 nM (active).

Regarding `CC(C)(C)CNc1ncnc2ccc(-c3ccc(C(=O)O)o3)cc12`, the Potency was 2320 nM (active). Consider `c1cncc(CNc2ccnc(-c3cccc4ccccc34)n2)c1`, for which the Potency is 41200 nM (active). Under `c1cncc(CNc2ccnc(-c3ccc4cn[nH]c4c3)n2)c1` stands 2070 nM (active). In the case of `c1nc(NCC2CCCOC2)c2cc(-c3ccc4c(c3)OCO4)ccc2n1` (stereo not given), the Potency is 116 nM (active). Under `CCCN(C)c1ncnc2ccc(-c3ccc4c(c3)OCO4)cc12` stands 260 nM (active); under `Clc1ccc(CNc2nccc(-c3ccc4[nH]ncc4c3)n2)cc1Cl`, 328 nM (active); under `CN(C)c1ccc(-c2nccc(NCc3ccccc3)n2)cc1`, “inactive”. Under `O=C(O)c1ccc(-c2ccc3ncnc(NCC4CCCO4)c3c2)o1` (stereo not given) stands 20700 nM (active); under `c1nc(NCC2CC2)c2cc(-c3ccc4c(c3)OCO4)ccc2n1`, 41.2 nM (active). Under `c1nc(NCC2CCCCC2)c2cc(-c3ccc4c(c3)OCO4)ccc2n1` stands 116 nM (active); under `c1nc(NCC2CCCCO2)c2cc(-c3ccc4c(c3)OCO4)ccc2n1` (stereo not given), 65.4 nM (active); under `CN(C)c1ccc(-c2ncccn2)cc1`, “inactive”.

For `c1cncc(CNc2ccnc(-c3ccc4[nH]ncc4c3)n2)c1`, the Potency was 654 nM (active). For the compound `c1coc(CNc2ncnc3ccc(-c4ccc5c(c4)OCO5)cc23)c1`, the Potency was 104 nM (active).

On to `Clc1ccc(CNc2nccc(-c3ccc4cn[nH]c4c3)n2)cc1Cl`, for which the Potency was 412 nM (active).

In the case of `O=C(Nc1ccnc(-c2ccc3c(c2)OCO3)n1)c1ccncn1`, the Potency entry is “inactive”. Under `COc1ccc(-c2ncccn2)cc1` stands “inactive”. In the case of `COc1cccc(-c2ccnc(NCc3ccc(Cl)cc3)n2)c1`, the Potency is 7330 nM (active).
